Sampled rows, rich in hits. Any-hit rate of the full collection: about 4.2%.
BJeLR lethal – BJeLR cell viability loss; BJeLR (HRASV12) viability, CellTiter-Glo ATP luminescence, 48 h; inhibition, % (concentration not given with the values); actives 0.17% (n = 300,000); AID 1554; in the data active = inhibition above about 50%
FBA Mtb inh – Mtb fructose-bisphosphate aldolase inhibition; P9WQA3; actives 2.3% (n = 360,000); inhibition, % at 1 µM; AID 588726; purified M. tuberculosis FBA, fluorescence read-out; in the data active = inhibition above about 27%;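 also: 0% = vehicle and 100% = reference inhibitor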
Target sequence (P9WQA3 whole entry, looked up): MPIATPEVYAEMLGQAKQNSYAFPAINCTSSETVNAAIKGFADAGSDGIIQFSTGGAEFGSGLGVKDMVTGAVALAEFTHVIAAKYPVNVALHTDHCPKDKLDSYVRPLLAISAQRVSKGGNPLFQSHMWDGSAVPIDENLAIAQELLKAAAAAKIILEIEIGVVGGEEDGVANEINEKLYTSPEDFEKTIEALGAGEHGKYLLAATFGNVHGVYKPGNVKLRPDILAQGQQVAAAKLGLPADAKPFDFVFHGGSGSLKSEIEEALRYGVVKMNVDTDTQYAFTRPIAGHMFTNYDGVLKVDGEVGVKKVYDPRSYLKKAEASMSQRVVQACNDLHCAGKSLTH
GDH-TPI inh – GDH-TPI coupled enzyme inhibition counter-screen | GDH-TPI coupled enzyme counterscreen, NADH absorbance | inhibition, % at 4.8 µM | actives 1.2% (n = 360,000) | AID 588335; in the data active = inhibition above about 30%;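 also: 0% = DMSO wells and 100% = wells lacking the enzyme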
PrPC TRFRET – reduces human prion protein on the cell surface. inhibition, % at 13.8 µM. P04156. actives 0.43% (n = 370,000). AID 720596. cell surface PrPC, TR-FRET read-out; in the data active = inhibition above about 24%; also: 0% = median of the test wells and 100% = reference compound wells
RecA splice inh – Mtb RecA intein splicing inhibition | P9WHJ3 | cell-free RecA intein splicing, fluorescence | inhibition, % (concentration not given with the values) | actives 0.75% (n = 290,000); in the data active = inhibition above about 30%;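 also: 0% = vehicle wells and 100% = reference inhibitor control wells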
Starred values were filed as active, the others as inactive; i = inactive; nt = no result given; + = active, no number.

SMILES | BJeLR lethal | FBA Mtb inh | GDH-TPI inh | PrPC TRFRET | RecA splice inh
CCc1ccc(N=C2NC(=O)/C(=C/c3ccc(OCC(=O)O)c(OC)c3)S2)cc1 | -9 | -1 | 19 | 4 | 2
CCOc1ccc(-c2nc(C#N)c(N3CCOCC3)o2)cc1 | 2 | 175* | 13 | -8 | 1
Cc1ccc(C(=O)C2=C(O)C(=O)N(Cc3cccnc3)C2c2cccc(Oc3ccccc3)c2)o1 (centres undefined) | 3 | nt | nt | 44* | 7
CCC(C)NC(=O)c1cnn2c1NC(c1ccc3c(c1)OCO3)CC2C(F)(F)F (centres undefined) | nt | -2 | -16 | 5 | -1
CSc1nn(CCC#N)c(=O)[nH]c1=O | nt | nt | nt | -7 | nt
COc1cccc(C(=O)N[C@H](C(=O)N2CCC[C@H]2C(=O)NCc2ccccc2)c2ccccc2)c1 | nt | nt | nt | -5 | nt
Cc1c(C(=O)N2CC(C)OC(C)C2)[nH]c2ccc(Br)cc12 (centres undefined) | -1 | -2 | 1 | 28* | 0
COc1ccc(C2CC(=O)C(c3cccc(C)c3)=CN2Cc2ccccc2)cc1 (centres undefined) | nt | nt | nt | 0 | nt
N=c1c(C(=O)NCCc2ccccc2)cc2c(=O)n3ccccc3nc2n1CCCN1CCOCC1 | 6 | 145* | 11 | -29 | nt
Oc1ccccc1-c1ccn[nH]1 | nt | 0 | 0 | 2 | nt
C=C(C)CSc1nnc(-c2cc(-c3ccc(OC)cc3)n[nH]2)n1N | nt | nt | nt | 3 | nt
COc1ccc(-c2cc(=Nc3ccc(C(=O)O)cc3)c3cc(C)ccc3o2)cc1 | 5 | + | 9 | 5 | 3
Cc1ccc(NC(=O)C2CCCN2S(=O)(=O)c2cccnc2)cc1C (centres undefined) | nt | nt | nt | 2 | nt
CCCCN1C=C(C(=O)OC)C(c2ccccc2Cl)C(C(=O)OC)=C1 | -3 | 171* | -2 | -7 | -95
N#CC1=CN(Cc2ccccc2)C=C(/C=N/Nc2ccccc2)C1 | 5 | 1 | 3 | 12 | nt
CCCCCn1c(=NC(C)=O)c(C#N)cc2c(=O)n3ccccc3nc21 | 0 | 133* | 13 | 2 | -315
N/C(=N\N=C\c1cccc([N+](=O)[O-])c1)c1nonc1N | -8 | 0 | 12 | -22 | 2
CN(C(=O)NC1CCCCC1)[C@H]1C[C@H]2c3[nH]c4ccccc4c3CCN2C(=O)[C@H]1CO | nt | 152* | 18 | -11 | nt
COc1cccc(C(=O)N/N=C/C(Br)=C/c2ccccc2)c1 | -13 | 2 | 40* | 5 | 6
CCOC(=O)Cc1c(C)c2c(O)cc(O)cc2oc1=O | 6 | 121* | 19 | 15 | -135
CC1=C(C(=O)NC2CCCc3c2cnn3-c2cc(F)cc(F)c2)OCCO1 (centres undefined) | -1 | 2 | 1 | -3 | 1
O=S(=O)(c1ccccc1)c1nc(-c2ccco2)oc1Nc1ccccc1 | -6 | 5 | 11 | -1 | 3
Clc1cc2c(cc1/C=N/Nc1nc(N3CCOCC3)nc(N3CCOCC3)n1)OCO2 | -1 | -9 | 8 | -13 | 1
CCCCOc1ccc(C(=O)N/C(=C/C=C/c2ccccc2)C(=O)NC)cc1 | -4 | 0 | 33* | -8 | nt
COc1ccc(OC)c(S(=O)(=O)N2CCC(C(=O)NCc3cccs3)CC2)c1 | nt | nt | nt | 10 | nt
SMILES | BJeLR lethal | FBA Mtb inh | GDH-TPI inh | PrPC TRFRET | RecA splice inh
O=C(c1ccc(N2CCN(C(=O)c3ccc(F)c(F)c3)CC2)cc1)c1cccc(F)c1 | 0 | -1 | 32* | 2 | 3
COC(=O)c1ccc(C2NC(=S)N(c3ccccc3)C(C)=C2C(=O)Nc2ccccc2OC)cc1 (centres undefined) | 0 | + | 8 | 4 | 2
CNC[C@@H](Cc1ccccc1)NC[C@@H](CC1CCCCC1)NCCCc1ccccc1 | 92* | 2 | 3 | 9 | 5
Cc1cc(NCCCCO)n2c(nc3ccccc32)c1C#N | 0 | + | 10 | -3 | -55
Cc1ccc(S(=O)(=O)N2OC(c3ccccc3)C[C@H]2CC=C(c2ccccc2)c2ccccc2)cc1 (some centres undefined) | nt | nt | nt | 6 | nt
CCSc1nnc(NC(=O)/C=C/c2ccco2)s1 | 4 | 6 | 24 | 10 | nt
C=CCN1C(=O)[C@@H](CC(=O)NCc2ccccc2)[C@]2(C(=O)OCC)CCCCC/C=C/12 | nt | nt | nt | -4 | nt
COc1ccc(C2C(C(=O)Nc3ccc(Cl)c(Cl)c3)CCC(=O)N2c2ccc(OC)cc2)cc1 (centres undefined) | nt | nt | nt | -4 | nt
COc1cccc(Cn2c3ccc(NC(=O)Cc4cc(OC)ccc4OC)cc3c(=O)n2C)c1 | nt | 152* | 3 | 0 | nt
COC(=O)[C@]12C[C@H](CC(=O)N3CCOCC3)C(=O)N(Cc3ccc4c(c3)OCO4)C1=C[C@H](COCc1ccccc1)O[C@@H]2C | nt | nt | nt | -8 | nt
COc1ccc(-n2c(SCC(=O)NNC(=S)Nc3ccccc3)nc3ccccc3c2=O)cc1 | nt | nt | nt | -4 | nt
CC(C)c1ccc(C2C3=C(COC3=O)Nc3cc4c(cc32)OCO4)cc1 (centres undefined) | 58* | 25 | 11 | 17 | 0

Bioassay records as filed in PubChem BioAssay.
